# According to PubChem BioAssay (Tox21):
# Where “and” joins values, the source holds several entries; their conditions need not be identical. Equal entries are not always repeated. Results filed as inconclusive are left out. Entries that show only a call come without a potency. Where a structure was tested more than once in an assay, its records may differ in their call. Calls of active or inactive are those of the source. Unless noted, calls come from the whole dose curve; as a rule, active = well fitted curve in the direction sought with a large enough effect in the repeat runs; inconclusive = weak or mixed curves; inactive = no such curve, though single readings can be large; an effect the other way counts as inactive or inconclusive.
# Assays:
# [1] = Human pregnane X receptor (PXR) small molecule agonists, qHTS cell viability counter screen (AID 1346977); note: nearly all actives have a fitted effect of over 50% in size; note: potency is the fitted concentration of half-maximal effect
# Method in brief: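 Readout is CellTiter-Fluor fluorescence from PXR-Luc HepG2 cells. Plated cells rested 5hr, then were treated with compounds for 24hr at 37C and 5% CO2, with reagent present during the last hour.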
# [2] = Caspase-3/7 induction in HepG2 cells by small molecules, qHTS assay (AID 1346978); note: nearly all actives have a fitted effect of over 15% in size; note: potency is the fitted concentration of half-maximal effect
# Method in brief: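 Caspase-3/7 induction was measured by Caspase-Glo 3/7 luminescence (30 min, room temperature) after a 17 hr compound exposure of wild-type HepG2 cells seeded at 2,000 per well and pre-incubated 5 hr.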
# [3] = Caspase-3/7 induction in CHO-K1 cells by small molecules, qHTS cell viability counter screen (AID 1346979); note: nearly all actives have a fitted effect of over 35% in size; note: potency is the fitted concentration of half-maximal effect
# Method in brief: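 To flag cytotoxic compounds, treated CHO-K1 wild-type cells were given CellTiter-Fluor at 16hr and read fluorescently after 1hr at 37C; the caspase-3/7 luminescence was measured in these same wells.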
# [4] = Caspase-3/7 induction in CHO-K1 cells by small molecules, qHTS assay (AID 1346980); note: nearly all actives have a fitted effect of over 15% in size; note: potency is the fitted concentration of half-maximal effect
# Method in brief: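 Luminescent Caspase-Glo 3/7 read (30min, room temperature) quantified apoptosis induction. Cells were wild-type CHO-K1, treated with compound for 17hr at 37 C and 5% CO2.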
# [5] = Caspase-3/7 induction in HepG2 cells by small molecules, qHTS cell viability counter screen (AID 1346981); note: nearly all actives have a fitted effect of over 30% in size; note: potency is the fitted concentration of half-maximal effect
# Method in brief: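 After a 5-hr attachment period at 37 C and 5% CO2, wild-type HepG2 cells received compounds in DMSO. Sixteen hours later CellTiter-Fluor was dispensed and the fluorescent signal quantified after a further hour.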
# [6] = molecular target: Nuclear receptor subfamily 1 group I member 2 (Homo sapiens) (UniProt O75469); assay: Human pregnane X receptor (PXR) small molecule agonists, qHTS assay (AID 1346982); note: nearly all actives have a fitted effect of over 35% in size; note: potency is the fitted concentration of half-maximal effect
# Method in brief: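 Tox21 qHTS; PXR-Luc HepG2; compounds pinned from DMSO; 24 hr, 37 C; ONE-Glo luciferase detection, 30 min room temperature.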
# [7] = molecular target: Acetylcholinesterase (Homo sapiens) (UniProt P22303); assay: Acetylcholinesterase (AChE) small molecule antagonists: colormetric cell-based qHTS assay (AID 1347395; calls by dose curve; note: nearly all actives have a fitted effect of over 30% in size; note: potency is the fitted concentration of half-maximal effect)
# Method in brief: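 Neuroblastoma line SH-SY5Y supplied the enzyme; cells were preincubated with compound for 30 min at 37 C and 5% CO2. Acetylthiocholine with DTNB was then added for 90 min at 37 C, and thiocholine was measured by colour.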
# [8] = molecular target: Nuclear receptor subfamily 1 group I member 2 (Rattus norvegicus) (UniProt Q9R1A7); assay: Rat pregnane X receptor (rPXR) activation by small molecules, qHTS assay (AID 1346983); conditions: rPXR luciferase reporter cells, One-Glo luminescence, 24 h; max activation: stronger effect = higher value; note: nearly all actives have a fitted effect of over 20% in size
# Method in brief: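 Luminescent readout (One-Glo luciferase, 30 min room temperature) followed 24 hr compound treatment at 37 C of rPXR cells plated 2,000 per well and preincubated 5hr; qHTS format with compounds delivered in DMSO.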
# [9] = molecular target: Nuclear receptor subfamily 1 group I member 2 (Homo sapiens) (UniProt O75469); assay: CYP3A4 induction through human pregnane X receptor (PXR) by small molecules, qHTS assay (AID 1346984); note: nearly all actives have a fitted effect of over 40% in size
# Method in brief: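 Cells (DPX-2; HepG2 with PXR element plus CYP3A4-promoter luciferase) settled 5hr, then were treated 24hr at 37C. A 3hr, 3uM-final Luciferin-IPA step preceded luminescence measurement with One-Glo.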
# [10] = molecular target: Nuclear receptor subfamily 1 group I member 2 (Homo sapiens) (UniProt O75469); assay: Human pregnane X receptor (PXR) activation by small molecules, qHTS assay (AID 1346985); note: nearly all actives have a fitted effect of over 40% in size
# Method in brief: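 DPX-2 cells (HepG2 co-transfected with a PXR response element and a CYP3A4-promoter luciferase construct) were seeded at 2,000 per well, rested 5 hr at 37C, then exposed to DMSO-dissolved compounds for 24 hr. Activation was read as luciferase luminescence.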
# Chain of Acetylcholinesterase (Homo sapiens) (P22303 whole entry, looked up): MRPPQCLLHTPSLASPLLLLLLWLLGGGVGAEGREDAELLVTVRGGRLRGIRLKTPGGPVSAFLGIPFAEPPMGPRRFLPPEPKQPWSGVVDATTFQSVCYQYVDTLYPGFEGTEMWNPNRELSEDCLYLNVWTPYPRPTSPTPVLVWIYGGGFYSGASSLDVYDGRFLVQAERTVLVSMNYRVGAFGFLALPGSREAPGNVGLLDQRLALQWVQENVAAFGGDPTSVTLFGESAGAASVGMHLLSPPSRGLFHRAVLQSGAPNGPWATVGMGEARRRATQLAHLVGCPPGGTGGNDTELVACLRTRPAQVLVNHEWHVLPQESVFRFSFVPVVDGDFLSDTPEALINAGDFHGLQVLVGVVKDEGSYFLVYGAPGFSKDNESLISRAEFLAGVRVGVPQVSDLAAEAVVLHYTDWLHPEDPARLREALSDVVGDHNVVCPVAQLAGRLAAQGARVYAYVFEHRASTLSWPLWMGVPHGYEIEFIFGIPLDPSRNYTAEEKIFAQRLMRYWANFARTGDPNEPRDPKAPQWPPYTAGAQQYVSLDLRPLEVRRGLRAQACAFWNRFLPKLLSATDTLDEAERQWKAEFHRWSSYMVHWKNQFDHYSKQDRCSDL
# Chain of Nuclear receptor subfamily 1 group I member 2 (Homo sapiens) (O75469 whole entry, looked up): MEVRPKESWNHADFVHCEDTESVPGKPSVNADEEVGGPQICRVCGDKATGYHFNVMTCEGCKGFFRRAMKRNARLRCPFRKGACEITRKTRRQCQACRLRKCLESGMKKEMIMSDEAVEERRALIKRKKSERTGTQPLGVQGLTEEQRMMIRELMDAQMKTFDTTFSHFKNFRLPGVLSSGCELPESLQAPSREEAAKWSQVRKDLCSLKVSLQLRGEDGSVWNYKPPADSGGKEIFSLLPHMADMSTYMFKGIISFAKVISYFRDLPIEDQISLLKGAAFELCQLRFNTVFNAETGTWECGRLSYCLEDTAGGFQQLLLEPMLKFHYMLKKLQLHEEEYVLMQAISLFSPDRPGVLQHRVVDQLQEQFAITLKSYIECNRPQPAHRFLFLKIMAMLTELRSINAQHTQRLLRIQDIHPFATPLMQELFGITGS
# Chain of Nuclear receptor subfamily 1 group I member 2 (Rattus norvegicus) (Q9R1A7 whole entry, looked up): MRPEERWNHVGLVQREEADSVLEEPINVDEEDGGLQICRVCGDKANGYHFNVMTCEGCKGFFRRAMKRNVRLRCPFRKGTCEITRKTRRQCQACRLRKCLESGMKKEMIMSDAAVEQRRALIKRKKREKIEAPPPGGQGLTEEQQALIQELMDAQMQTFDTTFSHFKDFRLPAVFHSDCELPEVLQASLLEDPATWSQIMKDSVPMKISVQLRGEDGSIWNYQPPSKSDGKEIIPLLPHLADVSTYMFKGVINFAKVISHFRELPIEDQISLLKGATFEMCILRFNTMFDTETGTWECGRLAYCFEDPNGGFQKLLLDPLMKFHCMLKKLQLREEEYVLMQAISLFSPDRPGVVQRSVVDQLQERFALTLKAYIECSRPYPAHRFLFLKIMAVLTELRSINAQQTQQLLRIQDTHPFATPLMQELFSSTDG
SMILES,Potency [1],Potency [2],Potency [3],Potency [4],Potency [5],Potency [6],Potency [7],"activity, negative = inhibition [7]",max activation [8],Potency [9],Potency [10]
BrCC(Br)(Br)Br,inactive,inactive,inactive,inactive,inactive,inactive,inactive,–,–,–,–
ClC(Cl)C(Cl)(Cl)Cl,inactive,inactive,inactive,inactive,inactive,inactive,inactive,–,–,–,–
CC1(C)[C@H](/C=C2\CCSC2=O)[C@@H]1C(=O)OCc1coc(Cc2ccccc2)c1,inactive,inactive,61.1 µM (active),inactive,inactive,21.7 µM (active),inactive,–,–,–,–
O=Cc1ccccc1,inactive,inactive,inactive,inactive,inactive,inactive,inactive,–,–,–,–
OCC(Br)CBr (configuration not stated),inactive,inactive,inactive,inactive,inactive,inactive,inactive,–,–,–,–
C=CC(=C)C,inactive,inactive,inactive,inactive,inactive,inactive,inactive,–,–,–,–
CCNS(=O)(=O)C(F)(F)C(F)(F)C(F)(F)C(F)(F)C(F)(F)C(F)(F)C(F)(F)C(F)(F)F,inactive,inactive,inactive,inactive,inactive,–,inactive,–,–,–,–
CC(Cl)CCl (configuration not stated),inactive,inactive,inactive,inactive,inactive,inactive,inactive,–,–,–,–
COC(=O)c1ccccc1S(=O)(=O)NC(=O)Nc1nc(C)nc(OC)n1,inactive,inactive,inactive,inactive,inactive,inactive,inactive,–,–,–,–
CN/C(=N\[N+](=O)[O-])NCc1cnc(Cl)s1,inactive,inactive,inactive,inactive,inactive,inactive,inactive,–,–,–,–
CCC[CH2][Sn]([CH2]CCC)([CH2]CCC)[O][Sn]([CH2]CCC)([CH2]CCC)[CH2]CCC,0.533 µM (active),2.38 µM (active),0.336 µM (active),0.671 µM (active),1.34 µM (active),0.238 µM (active),–,-0.727% [at 10.5 µM] (inactive),–,–,–
CCCCc1ccccc1,inactive,inactive,inactive,inactive,inactive,inactive,inactive,–,–,–,–
O=S1(=O)OCC2C(CO1)C1(Cl)C(Cl)=C(Cl)C2(Cl)C1(Cl)Cl (configuration not stated),inactive,inactive,48.6 µM (active),inactive,inactive,21.7 µM (active),inactive,–,–,–,–
CCCCN(CCCC)C(=S)S,inactive,inactive,inactive,inactive,inactive,24.3 µM (active),inactive,–,–,–,–
C#CC1(O)CCCCC1,inactive,inactive,inactive,inactive,inactive,inactive,inactive,–,–,–,–
CCCCC(CC)COC(=O)c1ccccc1C(=O)OCC(CC)CCCC (configuration not stated),inactive,inactive,inactive,inactive,inactive,6.86 µM (active),inactive,–,–,–,–
COCCC#N,inactive,inactive,inactive,inactive,inactive,inactive,inactive,–,–,–,–
CC(O)C(=O)[O][Hg][c]1ccccc1 (configuration not stated),1.93 µM (active),inactive,1.09 µM (active),inactive,4.86 µM (active),–,inactive,–,–,–,–
CNC(=O)/C=C(\C)OP(=O)(OC)OC,inactive,inactive,inactive,inactive,inactive,inactive,39.9 µM (active),–,–,–,–
CC(C)C(Nc1ccc(C(F)(F)F)cc1Cl)C(=O)OC(C#N)c1cccc(Oc2ccccc2)c1 (configuration not stated),inactive,inactive,inactive,inactive,inactive,–,inactive,–,–,–,–

SMILES,Potency [1],Potency [2],Potency [3],Potency [4],Potency [5],Potency [6],Potency [7],"activity, negative = inhibition [7]",max activation [8],Potency [9],Potency [10]
Oc1cccc(Cl)c1Cl,inactive,inactive,inactive,inactive,inactive,inactive,inactive,–,–,–,–
COC(=O)C(C)N(C(=O)c1ccco1)c1c(C)cccc1C (configuration not stated),inactive,inactive,inactive,inactive,inactive,10.9 µM (active),inactive,–,–,–,–
Oc1cc(Cl)cc(Cl)c1,inactive,inactive,–,inactive,inactive,69.3 µM (active),inactive,–,–,–,–
Cc1cccc(Cc2cnc[nH]2)c1C,inactive,inactive,inactive,inactive,inactive,–,inactive,–,–,–,–
O=C1C2(Cl)C3(Cl)C4(Cl)C(Cl)(Cl)C5(Cl)C3(Cl)C1(Cl)C5(Cl)C24Cl (configuration not stated),42.6 µM (active),30.1 µM (active) and 65.7 µM (active),37.9 µM (active) and 46.5 µM (active),–,60.1 µM (active),10.7 µM (active) and 10.4 µM (active),inactive,–,–,–,–
O=c1[nH]c(Cl)c(Cl)cc1Cl,inactive,inactive,inactive,inactive,inactive,–,inactive,–,–,–,–
CC(C)N(C(=O)CCl)c1ccccc1,27.3 µM (active),inactive,–,inactive,54.5 µM (active),48.6 µM (active) and inactive,63.3 µM (active),–,–,–,–
Cc1c([N+](=O)[O-])cc2c(c1[N+](=O)[O-])C(C)(C)CC2(C)C,inactive,inactive,–,inactive,inactive,54.5 µM (active),inactive,–,–,–,–
CCC[CH2][Sn]([CH2]CCC)([O]C(C)=O)[O]C(C)=O,27.6 µM (active),inactive,–,inactive,49 µM (active),7.77 µM (active),inactive,–,–,–,–
CCNc1nc(NC(C)C(C)C)nc(SC)n1 (configuration not stated),inactive,inactive,–,inactive,inactive,30.6 µM (active),inactive,–,–,–,–
O=C(NC(=O)c1ccccc1Cl)Nc1ccc(OC(F)(F)F)cc1,inactive,inactive,inactive,inactive,inactive,–,inactive,–,–,–,–
c1ccc2nc(N3CCNCC3)ccc2c1,inactive,inactive,inactive,inactive,inactive,–,inactive,–,–,–,–
Cc1ccc(C)c2ccccc12,inactive,inactive,–,inactive,inactive,inactive,inactive,–,–,–,–
COP(=S)(NC(C)C)Oc1ccc(C)cc1[N+](=O)[O-] (configuration not stated),inactive,inactive,–,inactive,inactive,30.6 µM (active),inactive,–,–,–,–
CSSC,inactive,24.6 µM (active),inactive,inactive,inactive,–,inactive,–,–,–,–
S=C=Nc1ccccc1,inactive,inactive,inactive,inactive,inactive,–,inactive,–,–,–,–
Nc1ccccc1-c1ccccc1,inactive,inactive,inactive,inactive,inactive,–,inactive,–,–,–,–
Clc1cc(Cl)c(-c2cc(Cl)c(Cl)cc2Cl)cc1Cl,inactive,inactive,inactive,inactive,inactive,–,inactive,–,–,–,–
COP(=O)(OC)O/C(=C\Cl)c1cc(Cl)c(Cl)cc1Cl,inactive,inactive,–,inactive,inactive,54.5 µM (active),–,–,–,–,–
CC(Cc1ccc2c(c1)OCO2)NO (configuration not stated),inactive,inactive,–,inactive,inactive,inactive,inactive,–,–,–,–

SMILES,Potency [1],Potency [2],Potency [3],Potency [4],Potency [5],Potency [6],Potency [7],"activity, negative = inhibition [7]",max activation [8],Potency [9],Potency [10]
CCCCCCCCCCCCCCn1cc[n+](C)c1,12.2 µM (active) and 27 µM (active),43.4 µM (active) and inactive,4.34 µM (active) and 8.54 µM (active) and 61.1 µM (active),inactive,61.3 µM (active) and 67.8 µM (active) and 54.4 µM (active),–,63.4 µM (active) and 70.2 µM (active) and inactive,–,–,–,–
COP(=S)(OC)Oc1nc(Cl)c(Cl)cc1Cl,inactive,inactive,–,inactive,inactive,inactive,inactive,–,–,–,–
O=S(=O)(O)F,inactive,inactive,inactive,inactive,–,–,inactive,–,–,–,–
CCCCCON=O,inactive,inactive,inactive,inactive,inactive,–,inactive,–,–,–,–
COC(=O)/C=C(\C)OP(=O)(OC)OC,inactive,inactive,inactive,inactive,inactive,–,2.24 µM (active),–,–,–,–
CC[N+]1(CC)CCC(OC(=O)C(O)(c2ccccc2)c2ccccc2)C1 (configuration not stated),inactive,inactive,inactive,inactive,inactive,–,inactive,–,–,–,–
CC(C)[C@@H](Nc1ccc(C(F)(F)F)cc1Cl)C(=O)OC(C#N)c1cccc(Oc2ccccc2)c1 (some centres not stated),inactive,inactive,–,inactive,inactive,7.42 µM (active),inactive,–,–,–,–
Cc1ccc([N+](=O)[O-])[c]2c1[O][Hg]2,6.68 µM (active),inactive,1.68 µM (active),inactive,21.1 µM (active),–,inactive,–,–,–,–
CC(=O)[O-].CC(=O)[O-].CC(=O)[O-].[Cr+3],inactive,inactive,–,inactive,inactive,–,–,–,–,–,–
CC(C)N(C(=O)SC/C(Cl)=C/Cl)C(C)C,inactive,inactive,inactive,inactive,inactive,–,inactive,–,–,–,–
COc1ccc2c3c1O[C@H]1[C@H](O)CC[C@H]4[C@@H](C2)N(C)CC[C@@]341,inactive,inactive,inactive,inactive,inactive,–,inactive,–,–,–,–
Brc1ccc(Oc2ccc(Br)cc2Br)c(Br)c1,inactive,inactive,–,inactive,inactive,30.7 µM (active),inactive,–,–,–,–
CSC(=O)c1c(C(F)F)nc(C(F)(F)F)c(C(=O)SC)c1CC(C)C,inactive,inactive,–,inactive,inactive,4.83 µM (active),inactive,–,–,–,–
ClSC(Cl)(Cl)Cl,inactive,inactive,–,inactive,inactive,inactive,inactive,–,–,–,–
COc1c2c(cc3c1OCO3)CCN(C)C2,inactive,inactive,–,inactive,inactive,inactive,inactive,–,-1.49% (inactive),inactive,inactive
Nc1nc(N)nc(Cl)n1,inactive,inactive,–,inactive,inactive,inactive,inactive,–,–,–,–
CCC(C)Br (configuration not stated),inactive,inactive,–,inactive,inactive,inactive,inactive,–,–,–,–
O=[N+]([O-])c1cc(C(F)(F)F)c(Cl)c([N+](=O)[O-])c1Nc1ncc(C(F)(F)F)cc1Cl,17.2 µM (active),inactive,5.45 µM (active),–,54.5 µM (active),8.63 µM (active),inactive,–,–,–,–
O=C(NC(=O)c1c(F)cccc1F)Nc1ccc(Oc2ccc(C(F)(F)F)cc2Cl)cc1F,inactive,inactive,61.1 µM (active),inactive,–,19.3 µM (active),inactive,–,–,–,–
